Test results from PubChem BioAssay (NCATS).
Several values for one entry are separate records, joined by “and”; a condition that tells them apart may be missing. Equal entries are not always repeated. Results filed as inconclusive are left out. Unmarked numbers belong to inactive results. Activity calls are given as the source filed them. Calls follow the shape of the dose curve; as a rule, active = well fitted inhibition curve with a large enough effect; inconclusive = small, poorly fitted or top-dose-only effect; inactive = no such curve, though single readings can be large or run the other way.

experiment: Tertiary RLuc qRT-PCR qHTS assay for Zika virus inhibitors (AID 1347169); conditions: infected Vero cells, reporter luminescence, 48-72 h; series mostly up to 45.9 µM; activity change, negative = inhibition: at the top concentration; also: nearly all actives have a fitted effect of over 55% in size; as to activity change, negative = inhibition: top concentration of the series differs between compounds
Excerpt: Avindra Nath, Ph.D., National Institute of Neurological Disorders and Stroke (NINDS), Bethesda, MD
Radhakrishnan Padmanabhan, Ph.D., Georgetown University (GU), Washington D.C.
Zika Virus causes congenital defects, including microcephaly and is associated with Guillain-Barre syndrome, eningoencephalitis and myelitis in infected adult. […] Using a target-based approach, we hope to establish a screening paradigm to uncover novel, cell-active NS2B-NS3 protease (Zika Virus) specific inhibitors from NCATS' collection of small molecules using qHTS.
Four assay panel was created to identify potential Zika Virus inhibitors. Namely, (1) GU unlinked NS2B-NS3 AMC tagged protease qHTS, (2) GU unlinked NS2B-NS3 Rhodamine tagged protease qHTS, (3) NINDS linked NS2B-NS3 AMC tagged protease qHTS, (4) NINDS linked NS2B-NS3 Rhodamine tagged protease qHTS. Identified inhibitors were re-acquired and tested against secondary confirmatory, orthogonal, and counterscreens to exclude nonspecific inhibition.
Early Translation Branch (ETB)
National Center for Advancing Translational Sciences (NCATS), Rockville, MD
National Institute of Health (NIH), Bethesda, Maryland
1536-well recombinant virus ZIKV-RLuc (Cambodian) Assay:
For a follow-up assay, we adapted a high throughput orthogonal assay in 1536-well plate format to use the recombinant virus ZIKV-RLuc, in Vero cells. Briefly, three microL of Vero cells derived from a green monkey cell line, were dispensed Multidrop Dispenser into a solid bottom white 1,536-well plate at a concentration of 1,000 cells per well. The plate was incubated overnight in a CO2 incubator at 37 degrees C. Compounds were delivered as a 23 nL DMSO solution by Kalypsys pintool transfer. Following compound transfer, 2 microL of ZIKV-RLuc was added at an MOI of 1-2 and incubated in a CO2 incubator for 48-72 hrs at 37 degrees C. After sufficient incubation of infected cells in test plates, live cell Renilla luciferase substrate (Promega) was added. The luminescence signal was measured after 1-1.5 hrs exposure to substrate in ViewLux reader.
% is scaled to controls: 0 for no effect and ±100 for the full control effect; potency is read from the fitted curve at half-maximal effect.

Structure (SMILES) | activity change, negative = inhibition | Potency
Cc1nc(-c2ccc(OCC(C)C)c(C#N)c2)sc1C(=O)O | -5.66% | 
Cc1nc(Nc2ncc(C(=O)Nc3c(C)cccc3Cl)s2)cc(N2CCN(CCO)CC2)n1 |  | 224 nM (active)
N[C@@H](Cc1cc(I)c(Oc2cc(I)c(O)c(I)c2)c(I)c1)C(=O)O | -3.48% [at 0.566 µM] | 
O=c1c(O)c(-c2cc(O)c(O)c(O)c2)oc2cc(O)cc(O)c12 | 40.4% [at 3.57 µM] | 
S=c1nc[nH]c2nc[nH]c12 |  | 20800 nM (active)
O=c1c(O)c(-c2ccc(O)cc2O)oc2cc(O)cc(O)c12 | 28.3% | 
Cc1c(OCC(F)(F)F)ccnc1CS(=O)c1nc2ccccc2[nH]1 (stereo not drawn) | 11.3% | 
COc1cc2c(cc1OC)C1CC(=O)C(CC(C)C)CN1CC2 (stereo not drawn) | -21.7% | 
CN(C)C(=O)[C@H](O)[C@H](Cc1ccccc1)NC(=O)c1cc2cc(Cl)ccc2[nH]1 | -5% | 
O=C(O)c1cn(-c2ccc(F)cc2)c2cc(N3CCNCC3)c(F)cc2c1=O |  | inactive
COc1c2occc2cc2ccc(=O)oc12 |  | inactive
CCc1nc(N)nc(N)c1-c1ccc(Cl)cc1 |  | 11.7 µM (active) and 16.5 µM (active)
CC(C)C[C@H](NC(=O)[C@H](Cc1ccccc1)NC(=O)c1cnccn1)B(O)O |  | 37 nM (active)
